{"source": "PubChem BioAssay (EPA / NIEHS)", "note": "Calls of active or inactive are those of the source. How the source made its calls: active means hit-call score of the fitted dose curve at least 0.9, where 1 is the maximum; inactive means score below 0.9.", "data": [{"test": "Tanguay_ZF_120hpf_MORT: Oregon State University Tanguay Lab 120 Hour Post-fertilization zebrafish Assay for Mortality (AID 2284399)", "description": "Tanguay_ZF_120hpf is a whole embryo, multiplexed endpoint assay using zebrafish larvae exposed for 120 hours post fertilization on a 96-well plate.Tanguay_ZF_120hpf_MORT is one of one assay component(s) measured or calculated from the Tanguay_ZF_120hpf assay. It is designed to make measurements of zebrafish development as detected with brightfield microscopy of developing zebrafish embryos.Data from the assay component Tanguay_ZF_120hpf_MORT was analyzed into 1 assay endpoints. This assay endpoint, Tanguay_ZF_120hpf_MORT, was analyzed in the positive analysis fitting direction relative to DMSO as the negative control and baseline of activity. Using a type of viability reporter, gain-of-signal activity can be used to understand changes in developmentals as they relate to the whole embryo. To generalize the intended target to other relatable targets, this assay endpoint is annotated to the zebrafish development intended target family, where the subfamily is embryonic mortality.\nZebrafish husbandry: Tropical 5D wild-type adult zebrafish were housed in at an approximate density of 1000 per 100 gallon tank at the Sinnhuber Aquatic Research Laboratory, Oregon State University, Corvallis, OR. Each tank was kept at standard laboratory conditions of 28C on a 14-h light/10-h dark photoperiod in fish water consisting of reverse osmosis water supplemented with a commercially available salt (Instant Ocean). Spawning funnels were placed into the tanks the night prior, and embryos were collected and staged. To increase bioavailability, the chorion was enzymatically removed using pronase (63.6mg/ml, >/= 3.5U/mg, Sigma-Aldrich: P5147) at 4 hours post fertilization (hpf) using a custom automated dechorionator.Chemical exposures: Six hpf dechorionated embryos were placed 1 embryo per well in a 96-well plate prefilled with 90 ul of EM using automated embryo placement systems (AEPS). Ten microliters of each row of dilution plate 2 was added to 2 exposure plates. The final DMSO concentration used was 0.64% (vol/vol). Thirty-two embryos were also exposed to 5uM trimethyltin chloride (positive control). Plates were sealed to prevent evaporation and foil covered to reduce light exposure and kept in a 28C incubator. Embryos were statically exposed until 120 hpf. At 24 hpf, embryos were assessed for photomotor response using a custom photomotor response analysis tool (PRAT) and for developmental toxicity endpoints (MO24: mortality at 24 hpf, DP: developmental progression, SM: spontaneous movement, and NC: notochord distortion). At 120 hpf, locomotor activity was measured using Viewpoint Zebralab and assessed for 13 endpoints. Zebrafish acquisition and analysis program (ZAAP), a custom program designed to inventory, acquire, and manage zebrafish data, was used to collect developmental endpoints as either present or absent (i.e., binary responses were recorded). If mortality occurred for an embryo (at either 24 or 120 hpf), the non-mortality endpoints were not measured.", "values": [{"molecule": "O=C(O)C(F)(OC(F)(F)C(F)(F)C(F)(F)F)C(F)(F)F", "note": "(centres undefined)", "outcome": "inactive"}, {"molecule": "CC(O)C(F)(F)C(F)(F)F", "note": "(centres undefined)", "outcome": "inactive"}, {"molecule": "FC(F)(F)C(F)(C(F)(F)F)C(F)(F)C(F)(F)CC1CO1", "note": "(centres undefined)", "outcome": "inactive"}, {"molecule": "OCC(F)(F)OC(F)(F)C(F)(F)OC(F)(F)C(F)(F)OC(F)(F)F", "outcome": "inactive"}, {"molecule": "O=S(=O)(F)C(F)(F)C(F)(F)C(F)(F)C(F)(F)C(F)(F)C(F)(F)C(F)(F)C(F)(F)F", "outcome": "inactive"}, {"molecule": "OCC(F)(F)OC(F)(F)C(F)(F)OC(F)(F)CO", "outcome": "inactive"}, {"molecule": "COC(=O)C(F)(F)C(F)(F)OC(F)(C(F)(F)F)C(F)(F)OC(F)=C(F)F", "note": "(centres undefined)", "AC50": "22.2 µM (active)"}, {"molecule": "O=C(O)C(F)(F)OC(F)(F)C(F)(F)OC(F)(F)C(=O)O", "outcome": "inactive"}, {"molecule": "NC(=O)C(F)(F)C(F)(F)F", "outcome": "inactive"}, {"molecule": "O=C(O)C(F)(F)OC(F)(F)C(F)(F)OC(F)(F)F", "outcome": "inactive"}, {"molecule": "OCC(F)(F)OC(F)(F)C(F)(F)OC(F)(F)C(F)(F)OC(F)(F)CO", "AC50": "57.6 µM (active)"}, {"molecule": "O=C(O)C=CC(F)(C(F)(F)F)C(F)(F)F", "outcome": "inactive"}, {"molecule": "O=C(O)C(F)(F)C(F)(F)C(=O)O", "outcome": "inactive"}, {"molecule": "C=CC(=O)OCC(F)(F)C(F)F", "AC50": "64 µM (active)"}]}]}
